Data reported in the supplement of paper PMC9023506.
Structures can show the parent of a compound that is named as a salt.

Experiments:
Conditions in all cases: 10 µM; exposure time: 3 h pre-incubation + 3 h imaging
[1] = system: Danio rerio larvae (5 dpf); test: optomotor response to red moving lines, difference vs DMSO (percentage points (treated minus DMSO)); higher = more of the behaviour than the DMSO vehicle control
Procedure, shortened: (§1)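 Library drugs were diluted 1000× from DMSO stocks into egg water to reach 10 µM and applied to 5-dpf wild-type zebrafish larvae in 96-well ProxiPlates, 48 larvae per drug. The larvae stayed exposed for 3 h before imaging and for the 3 h of imaging at 28.5 °C. Behaviour scores, given in percentage points, are the treated mean minus the vehicle mean for movement and upper-half location.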

[2] = system: Danio rerio larvae (5 dpf); test: optomotor response to blue moving lines, difference vs DMSO (percentage points (treated minus DMSO)); higher = more of the behaviour than the DMSO vehicle control
Procedure, shortened: as §1

[3] = system: Danio rerio larvae (5 dpf); test: optomotor response to green moving lines, difference vs DMSO (percentage points (treated minus DMSO)); higher = more of the behaviour than the DMSO vehicle control
Procedure, shortened: as §1

[4] = system: Danio rerio larvae (5 dpf); test: excitability to 1-s acoustic pulses, difference vs DMSO (percentage points (treated minus DMSO)); higher = more of the behaviour than the DMSO vehicle control
Procedure, shortened: as §1

[5] = system: Danio rerio larvae (5 dpf); test: activity during first hour (no stimuli), difference vs DMSO (percentage points (treated minus DMSO)); higher = more of the behaviour than the DMSO vehicle control
Procedure, shortened: as §1

[6] = system: Danio rerio larvae (5 dpf); test: habituation to 1-s acoustic pulses, difference vs DMSO (percentage points (treated minus DMSO)); higher = more of the behaviour than the DMSO vehicle control
Procedure, shortened: as §1

[7] = system: Danio rerio larvae (5 dpf); test: optomotor response to fast red moving lines, difference vs DMSO (percentage points (treated minus DMSO)); higher = more of the behaviour than the DMSO vehicle control
Procedure, shortened: as §1

[8] = system: Danio rerio larvae (5 dpf); test: startle response to 20-s acoustic pulses, difference vs DMSO (percentage points (treated minus DMSO)); higher = more of the behaviour than the DMSO vehicle control
Procedure, shortened: as §1

[9] = system: Danio rerio larvae (5 dpf); test: activity during period 15 (no stimuli), difference vs DMSO (percentage points (treated minus DMSO)); higher = more of the behaviour than the DMSO vehicle control
Procedure, shortened: as §1

In the case of `N#C[C@@H]1C[C@@H]2C[C@@H]2N1C(=O)[C@@H](N)C12CC3CC(CC(O)(C3)C1)C2` [Saxagliptin hydrochloride], the “optomotor response to red moving lines” value [1] is reported as -1.45, the “optomotor response to blue moving lines” value [2] is reported as -7.01 and the “optomotor response to green moving lines” value [3] is reported as -3.2.

With `CN(C)CCc1c[nH]c2ccc(C[C@H]3COC(=O)N3)cc12` [Zolmitriptan] the “optomotor response to red moving lines” value [1] was 2.8 and the “optomotor response to green moving lines” value [3] was 6.88.

With `COc1cc([C@@H]2c3cc4c(cc3[C@@H](O[C@@H]3O[C@@H]5CO[C@@H](C)O[C@H]5[C@H](O)[C@H]3O)[C@H]3COC(=O)[C@H]23)OCO4)cc(OC)c1O` [Etoposide] the “excitability to 1-s acoustic pulses” value [4] was 9.69 and the “activity during first hour” value [5] was 3.81.

For `CC(=O)O[C@H]1C(=O)[C@@]2(C)[C@H]([C@H](OC(=O)c3ccccc3)[C@]3(O)C[C@H](OC(=O)[C@H](O)[C@@H](NC(=O)c4ccccc4)c4ccccc4)C(C)=C1C3(C)C)[C@]1(OC(C)=O)CO[C@@H]1C[C@@H]2O` [Taxol], the “habituation to 1-s acoustic pulses” value [6] was -2.74, the “excitability to 1-s acoustic pulses” value [4] was -0.779 and the “activity during first hour” value [5] was 1.84. The optomotor response [7] was -16.4.

`CC(=O)NC[C@H]1CN(c2ccc(N3CCOCC3)c(F)c2)C(=O)O1` [Linezolid] was tested, and the “activity during first hour” value [5] was 3.81, the “optomotor response to blue moving lines” value [2] was -4.03 and the “startle response to 20-s acoustic pulses” value [8] was 2.02.

With `COc1c(C)c2c(c(O)c1C/C=C(\C)CCC(=O)O)C(=O)OC2` [Mycophenolic acid] the “excitability to 1-s acoustic pulses” value [4] was 0.774 and the “activity during first hour” value [5] was 2.64.

For `Cc1ccccc1C(=O)Nc1ccc(C(=O)N2CCCC(O)c3cc(Cl)ccc32)c(C)c1` (configuration not stated) [Tolvaptan], the “activity during period 15” value [9] was -8.09, the “activity during first hour” value [5] was 1.26 and the “startle response to 20-s acoustic pulses” value [8] was 3.71.

With `CC[C@H](C)C(=O)O[C@H]1C[C@@H](C)C=C2C=C[C@H](C)[C@H](CC[C@@H]3C[C@@H](O)CC(=O)O3)[C@H]21` [Lovastatin] the “excitability to 1-s acoustic pulses” value [4] was 12.6, the “activity during first hour” value [5] was -0.394 and the “startle response to 20-s acoustic pulses” value [8] was -0.839.
